How the values were obtained:
Format in all cases: functional
Plasmodium falciparum [1] = experiment: GSK_TCMDC: Inhibition of Plasmodium falciparum 3D7 in whole red blood cells, using parasite LDH activity as an index of growth. Test compounds present at 2uM
Plasmodium falciparum [2] = experiment: GSK_TCMDC: Inhibition of Plasmodium falciparum Dd2 in whole red blood cells, using parasite LDH activity as an index of growth. Test compounds present at 2uM
HepG2 = experiment: GSK_TCMDC: Percent inhibition of human HepG2 cell line. Test compounds present at 10uM.

Row | Compound | Inhibition (Plasmodium falciparum [1]) [%] | Inhibition (Plasmodium falciparum [2]) [%] | Inhibition (HepG2) [%]
1 | COc1ccc2[nH]ccc(=NN=Cc3cccnc3)c2c1 | 100 | 84 | 0
2 | Cc1c(Cl)cccc1S(=O)(=O)N1CCCCC(c2ccc(C(F)(F)F)cc2)=N1 | 86 | 91 | 15
3 | OCCOCn1cnc2cnc(N[C@H]3OC[C@H](O)[C@@H](O)[C@@H]3O)nc21 | 82 | 0 | 42
4 | CCOc1ccc(NC(=O)c2cn3nc(-c4ccc(OCC)cc4)cc3nc2C2CCNCC2)cc1.Cl | 100 | 39 | 36
5 | COc1ccccc1-c1cccc(Nc2c(Nc3ccc(Cl)cc3)c(=O)c2=O)c1 | 81 | 47 | 20
6 | COc1cc2nc(N3CCC(CNC(=O)c4ccc(-c5ccc(C#N)cc5)cc4)CC3)nc(N)c2cc1OC | 100 | 99 | 21
7 | COc1cc(Nc2nccc(N3CCC(NC(=O)c4cccc(NC(C)=O)c4)C3)n2)cc(OC)c1OC (configuration not stated) | 98 | 68 | 9
8 | CC(C)(C)c1nn(-c2ccccc2)c2[nH]c(=O)c(CNCc3ccccc3)cc12 | 90 | 91 | 5
9 | O=C(/C=C/c1cc(C(F)(F)F)ccc1F)NCCCCCN1CCC(c2c[nH]c3ccccc23)CC1 | 88 | 4 | 39
10 | CC1CN(Cc2cccc(C#N)c2)CCN1c1ccc(NC(=O)c2cccs2)cc1.O=C(O)C(F)(F)F (configuration not stated) | 94 | 93 | 4
11 | CC(C)(C)c1ccc2[nH]c(-c3ccc(C(=O)NCc4cccc(C(F)(F)F)c4)cc3)nc2c1 | 98 | 26 | 9
12 | Cc1cc(N[C@@H](CC(C)C)C(=O)NCc2cccc(F)c2)nc(NCCc2ccccc2)n1.O=C(O)C(F)(F)F | 88 | 33 | 6
13 | Cc1ccc(C)c2sc(N3CCN(C(=O)c4ccc([N+](=O)[O-])o4)CC3)nc12 | 96 | 89 | 0
14 | Cc1c(-c2ccc3c(c2)C(NCCCN2CCCCC2)CC3)cnc(N)c1C.Cl (configuration not stated) | 97 | 3 | 4
15 | COc1ccc(OC(C)CNC(=O)c2cc([N+](=O)[O-])ccc2-c2ccc(OC)cc2)cc1 (configuration not stated) | 92 | 44 | 18
16 | O=C(NCc1ccc(F)cc1)c1cnc(N2CCN(c3ccncc3)CC2)c(Cl)c1.O=C(O)C(F)(F)F | 98 | 44 | 30
17 | COc1ccc(Nc2c3ccc(Cl)cc3nc3ccc(OC)cc23)cc1.Cl | 94 | 99 | 14
18 | OC(c1cccc2ccccc12)C1CN(CCc2ccccc2)CCC1(O)c1ccccc1 (configuration not stated) | 99 | 100 | 0
19 | O=C(/C=C/c1ccc(Cl)c(Cl)c1)NCCCCCN1CCCN(C(=O)Nc2ccc(C(F)(F)F)cc2)CC1 | 100 | 7 | 31
20 | CN1CCN(c2ccc(-c3nc4ccc(OCc5cc(Cl)cc(Cl)c5)c(C(N)=O)c4[nH]3)cc2)CC1 | 100 | 85 | 45
21 | Cc1ccc(NC(=O)NC2CCN(CCCCCNC(=O)/C=C/c3ccc(Cl)c(Cl)c3)CC2)cc1 | 100 | 19 | 41
22 | COc1ccccc1C(C)NCC(=O)Nc1cccc(C(=O)Nc2cccc(C(F)(F)F)c2)c1 (configuration not stated) | 91 | 39 | 34
23 | CCc1nc(N)nc(N)c1-c1ccccc1 | 92 | 1 | 53
24 | COc1cc(OC)nc(-c2cccc(NC(=O)c3ccc4c(=O)n(CCN5CCCCC5)cnc4c3)c2)n1 | 100 | 86 | 11
25 | CCc1nc2nc(C)cc(Nc3cc(C)cc(C)c3)n2n1 | 96 | 96 | 21
26 | Cc1cccc2nc(-c3cccc(-c4cccc(NC(=O)COc5ccccc5C(N)=O)c4)c3)[nH]c12 | 100 | 88 | 22
27 | Cc1noc(C)c1-c1cccc(CNCc2cccc(-c3cccc(-c4nc5cc(F)ccc5[nH]4)c3)c2)c1.O=C(O)C(F)(F)F | 100 | 73 | 18
28 | C=CCN1CCC(N(Cc2cccc(Oc3ccccc3)c2)C(=O)C(c2ccccc2)c2ccccc2)CC1 | 87 | 79 | 7
29 | O=C(NCCCNc1ccnc2cc(Cl)ccc12)c1ccccc1F | 100 | 97 | 18
